From PubChem BioAssay (NCI)
This is part of a sample that, as a whole, favours compounds with a hit. Of some 79,000 tested, about 15% had one in any assay. Activity calls are given as the source filed them. No stated cut-off is given here; in the data, active means growth inhibition above about 70%; inactive means the rest.

Test: NCI Yeast Anticancer Drug Screen. Data for the sgs1 mgt1 strain (AID 161);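 further: 0% = growth of cultures given vehicle only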
Conditions: S. cerevisiae sgs1 mgt1 strain, at 5.0 µM (retest, dose inferred, filed as 0.5), active compounds read high
Outline: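 Mutant yeast exposed to compound; growth scored against vehicle-only wells.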

Compound | growth inhibition
Clc1cc2n[nH]nc2c(Cl)c1Cl | 16% (inactive)
NSc1ccc(N)s1 | 1% (inactive)
O=C1C2=C(CCCC2)C(=O)C(Cl)C1Cl (centres undefined) | 24% (inactive)
O=C(COc1ccc2ccccc2c1)NC1c2ccccc2Oc2ccccc21 | 95% (active)
COc1ccc(-c2cc(-c3ccco3)c(C#N)c(=S)n2C2OC(CO)C(O)C(O)C2O)cc1 (centres undefined) | -1% (inactive)
Clc1cccc(Cl)c1C(Nc1nncs1)Nc1nncs1 | 0% (inactive)
COC([C@@H](OC(=O)c1ccccc1)[C@H](OC(=O)c1ccccc1)C(O)COC(=O)c1ccccc1)n1cc(C)c(=O)[nH]c1=O (some centres undefined) | 4% (inactive)
C1=C(c2c(-c3ccccc3)[nH]c3ccccc23)Cc2ccccc21 | 0% (inactive)
CC12C(=O)OC(=O)C1C1c3ccccc3C2c2ccccc21 (centres undefined) | 26% (inactive)
O=C(N/C(=C\c1ccc(/C=C(\NC(=O)c2ccccc2)c2nc3ccccc3s2)cc1)c1nc2ccccc2s1)c1ccccc1 | 42% (inactive)
COS(=O)c1cc(Cl)cc(Cl)c1OC(=O)CSSCC(=O)Oc1c(Cl)cc(Cl)cc1S(=O)OC (centres undefined) | 95% (active)
COc1cc2c3c(c4ccc(OC)c(OC)c4c2cc1OC)CN1CCC[C@@H]1C3 | 15% (inactive)
N#CSC#CCCC#CSC#N | 100% (active)
Nc1nc(-c2ccc(Cl)cc2)c(N=Nc2ccc(Br)cc2)s1 | 3% (inactive)
CC(=O)C(C(C)=O)C1C=CC=CC=C1 | -59% (inactive)
CCCCN(C(=O)c1ccccc1)C1CCC(=O)c2[nH]c3ccccc3c21 (centres undefined) | -7% (inactive)
S=C(Nc1ccc(Cl)c(Cl)c1)N1c2ccccc2-n2cccc2C1c1cccnc1 (centres undefined) | 59% (inactive)
O=C1CCC(Cc2ccc(C(F)(F)F)cc2)C(=O)N1 (centres undefined) | 2% (inactive)
Oc1cc(O)c2c(c1)OC(c1ccc(O)c(O)c1)C(OC1(c3cc(O)c(O)c(O)c3)Oc3cc(O)cc(O)c3C(O)C1O)C2 (centres undefined) | -14% (inactive)
Cc1cccc(N=Nc2ccc(O)cc2)c1 | -71% (inactive)

Compound | growth inhibition
Cc1c2c(c(C)c3c4c(oc13)CCCC4)C=NCC2 | -7% (inactive)
CCOC(=O)C(=CCC1NCCc2c1[nH]c1ccccc21)C(=O)OCC (centres undefined) | 29% (inactive)
CCOC(=O)C1=C(c2ccccc2)SC(c2ccccc2)N(C(C)C)C1=O (centres undefined) | 15% (inactive)
CN(C)CCCNc1cc(/C=C/c2ccc([N+](=O)[O-])cc2)nc2ccccc12 | -2% (inactive)
CC(CN(C)C)C(=O)c1cn(C)c2ccccc12 (centres undefined) | -2% (inactive)
Nc1ccccc1/C=C/c1c[nH]c2ccccc12 | 5% (inactive)
Cc1c(CNc2ccc(Cl)c(Cl)c2Cl)cnc2nc(N)nc(N)c12 | 19% (inactive)
O=C(c1cccs1)N(C(=S)N1CCN(c2ccccn2)CC1)c1ccccc1 | 3% (inactive)
COc1ccccc1/C=C1\NC(=S)N(/C=C2\C(=O)Oc3ccccc3C2=O)C1=O | -6% (inactive)
Cc1cc(O)c(C)c(C)c1N=Nc1ccccc1 | -68% (inactive)
O=S1CCS(=O)C1c1ccccc1 (centres undefined) | -5% (inactive)
Cc1ccc2nc(-c3ccc(N)cc3)sc2c1 | -2% (inactive)
CC1OC(OC2C(Oc3c(-c4ccc(O)c(O)c4O)oc4cc(O)ccc4c3=O)OC(CO)C(O)C2O)C(O)C(O)C1O (centres undefined) | -5% (inactive)
O=C(OCc1ccccc1CN1CCOCC1)c1cccc(Br)c1 | -4% (inactive)
C=CCOCC(C)OC(=O)C(C)C (centres undefined) | -63% (inactive)
CC(C)(C)OC(=O)N[C@H]1CC2(C=C(Cl)C(=O)C(Cl)=C2)OC1=O | 23% (inactive)
CC(Nc1ccc(Cl)c(Cl)c1)c1ccncc1 (centres undefined) | -26% (inactive)
COc1ccccc1/C=C(\NC(=O)c1ccccc1)c1nc2ccccc2[nH]1 | 38% (inactive)
CCCCCCC(O)(CCCCCC)CCCCCC | -3% (inactive)
